# The list is not random: actives were taken first. Their share in the collection is about 2.4%.
# PP5 primary = PP5 (human) phosphatase inhibition; 320,000 tested, 0.18% active; AID 1987; P53041; inhibition, % at 6.7 µM; purified PP5c, OMFP substrate fluorescence;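 active = inhibition above the campaign's mean inhibition across all tested compounds plus 3 SD, cut at about 9.5% in these data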;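 also: 0% = DMSO only and 100% = 100 µM cantharidin control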
# PREPL inh = human PREPL enzyme inhibition | recombinant PREPL, fluorescence polarization activity-based probe | inhibition, % at 5.96 µM | 320,000 tested, 0.68% active | AID 2751; in the data active = inhibition above about 43%;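 also: 0% = enzyme with DMSO and 100% = wells lacking enzyme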
# PP1 counter = counter-screen for PP5 inhibitors: inhibitors of human PP1-alpha. purified PP1alpha, OMFP fluorescence. inhibition, % at 6.7 µM. 320,000 tested, 0.9% active;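 active = inhibition above the mean inhibition of all tested compounds plus 3 SD, computed separately for each screening campaign, cut at about 15% in these data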
# Rpn11 inh = blocks the human proteasome subunit Rpn11; O00487; inhibition, % at 20 µM; human 26S proteasome, Ub4-pepOG fluorescence polarization; 20S core pre-blocked with epoxomicin; 360,000 tested, 0.59% active;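 active = inhibition at 20 µM, scaled to each plate's controls, above about 33%, limit read from the data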
# NadD inh = NadD (S. aureus) enzyme inhibition. purified NadD enzyme, colorimetric absorbance read-out. inhibition, % at 20 µM. 360,000 tested, 0.78% active. AID 602399; in the data active = inhibition above about 26%
# Rpn11 inh conf = confirmation of human proteasome Rpn11 inhibitors; inhibition, % at 20 µM; purified human 26S proteasome, Ub4-pepOG fluorescence polarization; proteasome pretreated with epoxomicin; 1,900 tested, 29% active; shares compounds with Rpn11 inh
# MMP-2 inh = MMP-2 (human) inhibition counter-screen; shares compounds with Rpn11 inh; recombinant MMP-2, FRET peptide cleavage fluorescence; inhibition, % at 20 µM; 1,900 tested, 4% active; AID 602330;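 also: human MMP-2 activated beforehand with APMA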
# Target sequence (P08253 whole entry, looked up): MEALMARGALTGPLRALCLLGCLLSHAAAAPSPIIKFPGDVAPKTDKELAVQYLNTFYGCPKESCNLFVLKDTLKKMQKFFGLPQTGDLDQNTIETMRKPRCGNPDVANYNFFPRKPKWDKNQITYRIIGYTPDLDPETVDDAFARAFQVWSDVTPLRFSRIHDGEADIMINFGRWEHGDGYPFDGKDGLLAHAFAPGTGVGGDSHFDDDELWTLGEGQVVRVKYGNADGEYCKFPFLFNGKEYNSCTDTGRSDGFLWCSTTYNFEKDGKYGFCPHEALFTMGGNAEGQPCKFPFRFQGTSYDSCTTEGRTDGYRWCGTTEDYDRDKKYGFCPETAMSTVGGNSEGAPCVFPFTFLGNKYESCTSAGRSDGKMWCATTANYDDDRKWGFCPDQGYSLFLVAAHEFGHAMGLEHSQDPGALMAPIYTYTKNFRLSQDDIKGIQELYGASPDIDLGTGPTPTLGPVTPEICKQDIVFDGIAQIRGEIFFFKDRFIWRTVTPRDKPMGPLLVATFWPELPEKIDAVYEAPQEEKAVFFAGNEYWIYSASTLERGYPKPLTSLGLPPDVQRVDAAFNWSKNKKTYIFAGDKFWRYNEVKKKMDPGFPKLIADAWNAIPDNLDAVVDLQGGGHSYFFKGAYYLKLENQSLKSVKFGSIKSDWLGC
# Thrombin inh = thrombin (bovine) inhibition counter-screen. inhibition, % at 20 µM. 1,900 tested, 13% active. shares compounds with Rpn11 inh. bovine thrombin cleavage of Ub4-pepOG, fluorescence polarization;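 active = mean inhibition at least 40% at 20 µM, or signal 3 deviations below plate average, so some actives read negative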;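 also: plate controls were thrombin with DMSO for no effect and buffer wells lacking thrombin for full effect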
# An asterisk follows results filed as active; i = inactive; nt = no result shown; + = active, no number; ! = not active in a repeat. Rule as the data show it, unless noted: active = inhibition above about 40%; inactive = the rest.
SMILES,PP5 primary,PREPL inh,PP1 counter,Rpn11 inh,NadD inh,Rpn11 inh conf,MMP-2 inh,Thrombin inh
CCN(CC)S(=O)(=O)c1cc(C)ccc1SC,-8,6,4,28*,0,-3,-21,2
O=C(C[C@H]1C[C@H](C(=O)N2CCCCC2)[C@@]2(CCc3ccccc3)c3[nH]c4cc(-c5ccco5)ccc4c3CCN2C1=O)NCCN1CCOCC1,nt,nt,nt,43*,9,1,3,-2
Cc1ccc(-c2ccc(=O)n(CCC(=O)N3CCN(c4cccc(C)c4)C(C)C3)n2)cc1 (stereo not drawn),3,-5,4,1,-5,nt,nt,nt
CCN(c1ccccc1)S(=O)(=O)c1nnc(NC(=O)c2ccccc2OC)s1,1,-3,-2,-6,-10,nt,nt,nt
Cc1nn(C)c2ncc(C(=O)c3cc(F)ccc3O)cc12,1,-4,0,-1,-6,nt,nt,nt
Cc1cc(C(=O)COC(=O)c2cc(Cl)c(O)c(Cl)c2)c(C)n1C,2,16,8,-31,5,nt,nt,nt
Cc1nn(-c2ccccc2)c(Cl)c1/C=N/NC(=O)c1cccc(S(=O)(=O)N2CCCC2)c1,0,12,-3,40*,4,28,31,-10
CC12CCC(=O)N1C(C(=O)Nc1ccc(SC(F)F)cc1)CS2 (stereo not drawn),1,-6,-3,-9,1,nt,nt,nt
CCCN(CCC)CC(O)Cn1cc(/C=C/C(=O)c2ccccc2)c2ccccc21 (stereo not drawn),nt,nt,nt,39*,5,5,-22,12
COCCNC(=O)c1c(N)n(CCCn2ccnc2)c2nc3ccccc3nc12,1,16,-4,40*,6,-18,-17,-15
CC(Cn1cncn1)C(=O)N1CCN(S(=O)(=O)c2ccc(Cl)cc2)CC1 (stereo not drawn),1,-2,-1,-1,0,nt,nt,nt
Cc1ccc([C@@H]2CC(=O)[C@@H]3CN(S(=O)(=O)c4ccc(C)cc4)[C@H](c4ccccc4F)C[C@@H]3N2S(=O)(=O)c2ccc(C)cc2)cc1,nt,nt,nt,50*,7,5,8,0
CC1=CC(=C2N=C(c3ccccc3)OC2=O)C=C(C)O1,-1,1,-3,51*,-3,152*,-56,9
Cc1cc(C)cc(C(O)c2ncc(-c3ccccc3)[nH]2)c1 (stereo not drawn),nt,nt,nt,-9,-5,nt,nt,nt
N#Cc1c(NC(=S)NC(=O)c2ccccc2)sc2c1CCCC2,3,7,-4,-2,4,nt,nt,nt
O=C(CCN1Cc2ccccc2C1)c1ccc2c(c1)OCCO2,0,-90,-1,26,-3,nt,nt,nt
O=C(Nc1ccc(O)c(-c2nc3ccccc3s2)c1)C1=COCCO1,-2,5,4,7,-3,nt,nt,nt
COC(=O)c1c(SCC(=O)NC2CCCCC2)[nH]c2ccccc2c1=O,0,-23,-4,91*,-4,9,-35,6
CC(=O)c1cccc(NS(=O)(=O)N(C)C)c1,1,-3,0,128*,-7,-2,-4,-7
COc1ccc(/C=C/C(=O)OCC(=O)Nc2nnc(-c3ccccc3)o2)c(OC)c1,nt,nt,nt,4,9,nt,nt,nt
CN(C)/N=C/C=C1\CCC/C(=C/c2cccs2)C1=O,3,10,1,95*,-3,33,-23,17
C[C@@H](CO)NC(=O)c1ccc2c3n(nc2c1)-c1ccccc1CO3,-1,-2,-2,-2,-2,nt,nt,nt
O=C(O)CSc1ncnc2scc(-c3ccc(Br)cc3)c12,-1,10,1,51*,0,37,-1,25
Cc1ccc(-c2ccc(/C=C3\SC(N4CCOCC4)=NC3=O)o2)cc1,2,43,4,60*,-5,48*,4,34
COc1ccc(/C=C2/SC(=S)N(CCCC(=O)Nc3ccc(O)cc3)C2=O)cc1OC,2,18,-4,45*,10,61*,-10,42*
SMILES,PP5 primary,PREPL inh,PP1 counter,Rpn11 inh,NadD inh,Rpn11 inh conf,MMP-2 inh,Thrombin inh
COc1ccc(-n2nnnc2C(c2cccc(OC)c2OC)N2CCN(C/C=C/c3ccccc3)CC2)cc1 (stereo not drawn),nt,nt,nt,-3,-2,nt,nt,nt
CN(CC(=O)Nc1ccc(Cl)cc1)C(=O)CCc1nc2sc3c(c2c(=O)[nH]1)CCCC3,-3,13,-1,52*,9,72*,-31,26
O=C(NC1CCCCC1)NC1CC2CCCC(C1)N2C1CCCC1 (stereo not drawn),2,-4,-2,73*,0,-3,-27,-8
Cc1cc(C)c(-c2nc3ccccc3s2)[nH]1,0,15,-1,60*,5,-6,-6,0
CCN(CC)CCOC(=O)c1ccc(N/C=C(/C#N)c2nc(-c3cc4ccccc4oc3=O)cs2)cc1,nt,nt,nt,82*,25,52*,i,60*
CN(C(=O)c1cccc(NC(=O)Cc2cccc(NC(=O)C3CCCN(C(=O)C4CCC4)C3)c2)c1)C1CCC1 (stereo not drawn),nt,nt,nt,6,3,nt,nt,nt
CCOC1=C2CN(S(=O)(=O)c3ccc(C)cc3)[C@H](c3ccccc3)C[C@@H]2N(S(=O)(=O)c2ccc(C)cc2)[C@H](c2cccc(C)c2)C1,nt,nt,nt,22,6,nt,nt,nt
CN(CC(=O)Nc1ccc(F)cc1)C(=O)CCc1nc2sc3c(c2c(=O)[nH]1)CCCC3,1,4,-3,48*,3,38,-31,19
CCCC(=O)N/C(N)=N/c1nc(C)c2cc(C)ccc2n1,-1,-1,10,6,-8,nt,nt,nt
O=C(NCCc1ccccc1)c1cccc2c1C(=O)c1ccc(N3CCOCC3)cc1S2(=O)=O,nt,17,nt,12,4,nt,nt,nt
CCOc1ccc(NC(=O)CN(C)C(=O)Cn2cnc3c2c(=O)n(C)c(=O)n3C)cc1OCC,-2,0,-5,3,0,nt,nt,nt
COc1ccccc1NC(=O)C1=C(C)Nc2ncnn2C1c1cccs1 (stereo not drawn),0,1,0,78*,1,-11,-6,-12
CCN(c1ccc(C(=O)CN2C(=O)NC3(CCOc4ccccc43)C2=O)cc1)S(C)(=O)=O (stereo not drawn),1,5,-2,5,-2,nt,nt,nt
O=C(O)CCCN1C(=O)/C(=C\C(Cl)=C\c2ccccc2)SC1=S,nt,nt,nt,-4,10,nt,nt,nt
Cc1ccc(C(=O)NCCCNc2ccc(C(F)(F)F)cc2[N+](=O)[O-])cc1,0,14,-3,41*,1,16,10,5
O=C1NC(=O)/C(=C/c2ccc(-c3cc(C(=O)O)ccc3Cl)o2)S1,4,3,3,20,6,nt,nt,nt
C#CCOCCOCCOCCNc1nc(N2CCN(C(=O)C([C@@H](C)O)n3cc([C@@H](N)CCCCN)nn3)CC2)nc(N2CCN(C(=O)C([C@@H](C)O)n3cc([C@@H](N)CCCCN)nn3)CC2)n1 (stereo partly drawn),nt,6,nt,-17,-4,nt,nt,nt
O=C(CCl)Nc1nc(-c2ccco2)c(-c2ccco2)s1,3,14,0,15,7,nt,nt,nt
Cc1ccccc1C(=O)NN1C(=O)CSC1=S,-6,15,-1,-5,1,nt,nt,nt
NC(=O)C1CC(=O)N(c2ccc(OCc3ccc(Cl)c(Cl)c3)cc2)C1 (stereo not drawn),nt,nt,nt,3,-6,nt,nt,nt
O=C(CSc1nc2ccccc2o1)Nc1nc2c(s1)CCCC2,nt,nt,nt,96*,0,49*,-21,33
